CRFBP-R2 agonist – agonists of CRF-BP/CRF-R2 complex, primary screen, cell-based, HEK293, calcium dye fluorescence, uHTS; calcium dye fluorescence (FLIPR); percent of saturating CRF peptide response; activation, % at 13.2 µM; 350,000 tested, 0.46% active; AID 588473, 2011;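 active means activation of at least 50%, plus an integration ratio under a set limit after plate pattern correction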
RTF Ca sens inh – cardiac RTF calcium sensitivity inhibitors, primary screen, biochemical, IANBD-TnC fluorescence, EC70 calcium. IANBD-labeled cardiac RTF, Ca2+ fluorescence. inhibition, % at 7.15 µM. 340,000 tested, 0.12% active;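 active means inhibition above the mean inhibition of all tested compounds plus 3 SD, cut at about 17% in these data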;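 further: assay run at fixed EC70 calcium of 1.6 mM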
CRFBP-R2 block – antagonists of CRF-BP/CRF-R2 complex, primary screen, cell-based, HEK293, calcium dye fluorescence, uHTS | CRF-induced calcium fluorescence | inhibition, % at 11.8 µM | 350,000 tested, 0.59% active | AID 588475, 2011;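 active means inhibition of the ligand-induced calcium signal above about 50% at the single tested concentration, limit read from the data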
IDE cell inh – human IDE inhibitors in live cells, primary screen, fluorescence polarization, HEK cells, FAbetaB substrate; inhibition, % at 5.59 µM; 320,000 tested, 0.41% active; FAbetaB cleavage; AID 434962, 2010; Insulin-degrading enzyme (Homo sapiens), P14735;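 active means percent inhibition above the average of all tested compounds plus 3 SD, set per screening campaign, cut at about 16% in these data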;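 further: IDE supplied by intact live HEK cells; FP after avidin binding of uncleaved biotin substrate so inhibition keeps polarization high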
Target sequence (P14735 whole entry, looked up): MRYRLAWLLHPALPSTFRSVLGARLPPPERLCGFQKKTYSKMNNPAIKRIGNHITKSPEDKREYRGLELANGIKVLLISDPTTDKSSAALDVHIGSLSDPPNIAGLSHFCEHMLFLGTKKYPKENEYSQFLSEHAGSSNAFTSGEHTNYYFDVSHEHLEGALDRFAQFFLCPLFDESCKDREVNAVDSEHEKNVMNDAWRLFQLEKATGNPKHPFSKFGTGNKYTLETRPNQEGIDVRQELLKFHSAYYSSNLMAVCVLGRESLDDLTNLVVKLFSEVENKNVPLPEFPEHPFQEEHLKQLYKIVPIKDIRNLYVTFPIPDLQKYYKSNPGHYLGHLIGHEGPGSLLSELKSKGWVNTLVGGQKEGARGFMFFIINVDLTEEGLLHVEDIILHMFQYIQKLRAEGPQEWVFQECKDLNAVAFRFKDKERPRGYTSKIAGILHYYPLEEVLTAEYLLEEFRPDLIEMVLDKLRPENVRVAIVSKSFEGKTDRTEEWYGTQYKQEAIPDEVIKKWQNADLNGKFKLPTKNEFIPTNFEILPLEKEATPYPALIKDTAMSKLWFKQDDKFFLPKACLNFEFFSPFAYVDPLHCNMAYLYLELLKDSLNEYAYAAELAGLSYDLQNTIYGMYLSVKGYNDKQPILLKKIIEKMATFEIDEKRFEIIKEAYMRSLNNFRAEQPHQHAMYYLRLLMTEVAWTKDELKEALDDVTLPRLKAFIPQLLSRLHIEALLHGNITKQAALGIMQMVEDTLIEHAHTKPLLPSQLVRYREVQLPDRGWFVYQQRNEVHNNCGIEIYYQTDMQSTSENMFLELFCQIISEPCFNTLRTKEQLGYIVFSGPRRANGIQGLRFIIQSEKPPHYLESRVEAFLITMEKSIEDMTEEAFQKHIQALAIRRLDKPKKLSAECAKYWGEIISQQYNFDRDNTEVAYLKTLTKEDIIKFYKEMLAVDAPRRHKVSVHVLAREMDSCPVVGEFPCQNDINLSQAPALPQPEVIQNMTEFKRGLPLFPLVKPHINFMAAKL
RTF Ca sens act – cardiac RTF calcium sensitivity activators, primary screen, biochemical, IANBD-TnC fluorescence, EC20 calcium; Troponin I, cardiac muscle (Homo sapiens) + Troponin T, cardiac muscle (Homo sapiens) + …; IANBD-labeled TnC RTF fluorescence at EC20 calcium; 0% EC20 calcium, 100% full calcium; activation, % at 7.2 µM; 340,000 tested, 0.24% active; AID 493008, 2010;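 active means activation above the mean over all tested compounds plus 3 SD, cut at about 30% in these data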;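 further: rise in fluorescence read as greater calcium sensitivity of cardiac thin filaments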
IDE cell activ – human IDE activators in live cells, primary screen, fluorescence polarization, HEK cells, FAbeta-B substrate; Insulin-degrading enzyme (Homo sapiens), P14735; FAbeta-B cleavage; 0% vehicle, 100% cell-free pure enzyme wells; activation, % at 5.96 µM; 340,000 tested, 0.073% active; AID 493087, 2011;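 active means activation above the mean of all tested compounds plus 3 SD, set per screening campaign, cut at about 17% in these data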
Each line names hits and unclear results; the compound was inactive in the other large screens. This is a sample that favours compounds with a hit; in the whole collection about 1.5% have one here.

CC1(c2ccc(OC(F)F)cc2)NC(=O)N(CC(=O)Nc2ccccc2)C1=O (stereo unspecified)	CRFBP-R2 agonist 76.1
Nc1nn(S(=O)(=O)c2ccccc2)cc1-c1ccc([N+](=O)[O-])cc1	CRFBP-R2 block 50
CCC1CCCCN1C(=O)COc1ccc(F)cc1 (stereo unspecified)	none
COC(=O)c1ccccc1NC(=O)NC1CCCCC1	none
O=C(O)c1ccc(N=Nc2c(O)ccc3ncccc23)cc1	IDE cell activ 39
CCN(CC(=O)NCc1cccs1)C(=O)c1ccc(-c2ccc(F)cc2)o1	none
Cc1cccc(C)c1NC(=S)Nc1ccc(F)cc1	CRFBP-R2 block 60.0
O=C(CSc1nc2ccccc2n1CCc1ccccc1)NC1CCS(=O)(=O)C1 (stereo unspecified)	CRFBP-R2 block 60
N#CC1=C(N)Oc2cc(O)ccc2C1c1ccccc1 (stereo unspecified)	none
CCOc1ccccc1NC(=O)Cn1nnc(-c2ccc(OCC)c(OCC)c2)n1	none
FC(F)(F)c1cc(C(F)(F)F)c2ccc(N3CCN(c4ccc(Cl)cc4)CC3)nc2n1	none
COc1cc(C2C(C(=O)c3ccco3)=C(O)C(=O)N2c2cc(C)on2)cc(Br)c1O (stereo unspecified)	CRFBP-R2 block 80
COc1ccc(S(=O)(=O)N2CCc3ccccc32)cc1C(=O)NCC(c1ccco1)N1CCCC1 (stereo unspecified)	none
COc1ccc(C2C(C#N)=C(N)Oc3cc(O)ccc32)cc1 (stereo unspecified)	none (no result: IDE cell inh)
Cc1noc(C)c1NC(=O)Nc1ccc2c(c1)C(=O)N([C@H](C)CO)C[C@H](C)[C@@H](CN(C)S(=O)(=O)c1ccc(F)cc1)O2	CRFBP-R2 block 70
Cc1noc(C)c1CSCC(=O)N1CCN(c2ccc([N+](=O)[O-])cc2)CC1	none
Cc1cccc(NS(=O)(=O)c2ccc(C)c(C(=O)N(C)C3CCN(C)CC3)c2)c1	none (no result: IDE cell inh)
CCOc1ccccc1N(CC(=O)Nc1ccc(OC)c(OC)c1)S(=O)(=O)c1ccccc1	RTF Ca sens act 52
CCOC(=O)C(C(=O)OCC)c1cc(Br)c2noc3c2c1C(=O)c1ccccc1-3	RTF Ca sens act 96.0
CCOCCCn1c(SCc2nc3ccccc3s2)nc2ccccc2c1=O	CRFBP-R2 agonist 51
O=C(O)C(c1ccccc1)N1C(=O)/C(=C\c2ccc(-c3ccccc3Cl)o2)SC1=S (stereo unspecified)	CRFBP-R2 agonist 91
CC(C)Cc1ccc(C(C)C(=O)Nc2ccccc2O)cc1 (stereo unspecified)	CRFBP-R2 agonist 77
COc1ccccc1NC(=O)C(Sc1ccccc1)c1ccccc1 (stereo unspecified)	none
O=[n+]1c2c(n([O-])c3cc(F)ccc31)CCCC2	none
COC(=O)c1ccc(CSc2nc3c(c(=O)n2-c2ccc(Br)cc2)SCC3)o1	CRFBP-R2 block 61
O=C(O)c1ccccc1Nc1ccccc1C(=O)O	none
CC1(C)CC[C@]2(C(=O)n3ccnc3)CC[C@]3(C)[C@H](C(=O)C=C4[C@@]5(C)C=C(C#N)C(=O)C(C)(C)[C@@H]5CC[C@]43C)[C@@H]2C1	CRFBP-R2 agonist 122 (no result: IDE cell inh)
Brc1ccc(-c2nnc(Cc3ccccc3)o2)cc1	none (no result: RTF Ca sens inh, RTF Ca sens act, IDE cell activ)
COc1ccc(S(=O)(=O)Nc2ccc3c(c2)C(=O)N([C@@H](C)CO)C[C@@H](C)[C@H](CN(C)S(=O)(=O)c2ccc(F)cc2)OCCCC[C@H](C)O3)cc1	none (no result: RTF Ca sens inh, IDE cell inh, RTF Ca sens act, IDE cell activ)
O=C(NCCOc1ccccc1F)c1ccccc1SCc1ccc(F)cc1	CRFBP-R2 block 63.5
Cc1cccn2c(CN[C@H]3CCCCNC3=O)c(C(=O)N3CCOCC3)nc12	none
O=C(O)c1cnn(-c2nc(-c3ccc(Cl)c(Cl)c3)cs2)c1C(F)(F)F	CRFBP-R2 block 50.2
O=Cc1ccc(N2CCCC2)c([N+](=O)[O-])c1	none
